± gives the standard deviation of the averaged measurements. The full ranking holds about 33,000 sequences; the median of “E-score (rank enrichment, -0.5 to 0.5)” is about -0.0075, and the highest 2% start at about 0.23. For the sample, the highest values were picked, then their nearest neighbours and some sequences at random.

The source of these data is the supplement of paper PMC12636033.

This assay has as its system WT Max(13-93) synthetic (M65Nle). The assay is described as follows: PBM 8-mer E-score (E-score (rank enrichment, -0.5 to 0.5)); higher = stronger preferential binding. How it is done:
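Protein binding microarray (universal PBM chip covering all 10-mers in fixed probe flanks) with chemically synthesized human Max(13-93) bHLH-LZ analogs (not full-length Max) bearing noncanonical residues (hArg, Tha, Aib, Nle at 65) and aromatic Cys staples. Read-out per 8-mer (and its reverse complement): E-score (rank-based enrichment, -0.5 to 0.5) and Z-score of median probe intensity.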
In the case of CATATAAG, the “PBM 8-mer E-score” value turned out to be 0.21 ± 0.012.

For CTTAAGTA, the “PBM 8-mer E-score” value was 0.0679 ± 0.077.

Turning to GCGGTACC, the “PBM 8-mer E-score” value was -0.176 ± 0.019.

Regarding GTATTCAC, the “PBM 8-mer E-score” value was 0.0929 ± 0.016.

AATGCAAG: the “PBM 8-mer E-score” value amounted to 0.117 ± 0.074.

As for CATGACAG, the “PBM 8-mer E-score” value is 0.0777 ± 0.066.

For CACCCTTA, the “PBM 8-mer E-score” value is 0.118 ± 0.056.

As for ATATATAA, the “PBM 8-mer E-score” value is 0.246 ± 0.086.

Consider CTCGCGTC, for which the “PBM 8-mer E-score” value was -0.0607 ± 0.017.

For CCCATTAA, the “PBM 8-mer E-score” value is 0.0514 ± 0.069.

ACTGTCCT: the “PBM 8-mer E-score” value was found to be -0.0581 ± 0.038.

With ATGCTTTA, the “PBM 8-mer E-score” value was 0.277 ± 0.0049.

In the case of CGTTTTCA, the “PBM 8-mer E-score” value was 0.106 ± 0.036.

With CACGAGGC, the “PBM 8-mer E-score” value amounted to 0.252 ± 0.079.

For GAATGGGA, the “PBM 8-mer E-score” value was 0.0933 ± 0.016.

On to AGCATTAA, for which the “PBM 8-mer E-score” value is 0.173 ± 0.078.

In the case of CCGTCTAC, the “PBM 8-mer E-score” value was 0.0424 ± 0.084.

Take GACATGCC: the “PBM 8-mer E-score” value was 0.167 ± 0.019.

ATCGCGGC: the “PBM 8-mer E-score” value was determined as -0.136 ± 0.14.

For the sequence CCGTTATA, the “PBM 8-mer E-score” value worked out at 0.132 ± 0.018.

Regarding ATAGCGAG, the “PBM 8-mer E-score” value came out at -0.0262 ± 0.05.

Regarding CATACATA, the “PBM 8-mer E-score” value was determined as 0.17 ± 0.086.

For AACATAAA, the “PBM 8-mer E-score” value was 0.225 ± 0.066.

With AAACATAT, the “PBM 8-mer E-score” value was 0.144 ± 0.0056.

Turning to CTACATAA, the “PBM 8-mer E-score” value is 0.0655 ± 0.2.

Take GTGTGATA: the “PBM 8-mer E-score” value stood at 0.161 ± 0.094.

With TATGTTGA, the “PBM 8-mer E-score” value is 0.233 ± 0.0055.

As for CAATCACC, the “PBM 8-mer E-score” value stood at 0.0883 ± 0.0053.

CGCTCCAG: the “PBM 8-mer E-score” value is -0.224 ± 0.12.

For ATGTGGAG, the “PBM 8-mer E-score” value was 0.1647 ± 0.0014.

In the case of TGACGCCA, the “PBM 8-mer E-score” value worked out at -0.0607 ± 0.033.

On to TCTACAAA, for which the “PBM 8-mer E-score” value was determined as 0.0553 ± 0.18.

Consider CATTATAA, for which the “PBM 8-mer E-score” value is 0.107 ± 0.051.

Take GCTTTTCA: the “PBM 8-mer E-score” value is 0.0385 ± 0.086.

With GAACCAAC, the “PBM 8-mer E-score” value was found to be 0.0313 ± 0.051.

Turning to ACGCGCCA, the “PBM 8-mer E-score” value worked out at 0.0474 ± 0.11.

On to ACACCGCA, for which the “PBM 8-mer E-score” value turned out to be -0.148 ± 0.046.

On to CTGATTAA, for which the “PBM 8-mer E-score” value was determined as 0.192 ± 0.081.

As for CGTAAAAA, the “PBM 8-mer E-score” value worked out at 0.107 ± 0.012.

With CCGCTTAG, the “PBM 8-mer E-score” value was -0.158 ± 0.088.

Regarding ATGCGCCA, the “PBM 8-mer E-score” value stood at 0.123 ± 0.11.

As to CAGTGATG, the “PBM 8-mer E-score” value was 0.0281 ± 0.13.

Regarding ACGCATGG, the “PBM 8-mer E-score” value amounted to 0.243 ± 0.026.

Turning to TATAACCA, the “PBM 8-mer E-score” value is 0.17 ± 0.0076.

As for GGTGTGCA, the “PBM 8-mer E-score” value is -0.0425 ± 0.051.

On to GACGCGGC, for which the “PBM 8-mer E-score” value was -0.164 ± 0.043.

Regarding AACAGGTC, the “PBM 8-mer E-score” value came out at -0.0763 ± 0.049.

Take AATCATGT: the “PBM 8-mer E-score” value was found to be 0.235 ± 0.066.

In the case of AGGTGGTG, the “PBM 8-mer E-score” value is 0.109 ± 0.09.

For ACGTGACA, the “PBM 8-mer E-score” value came out at 0.366 ± 0.014.

Turning to CAAATCAA, the “PBM 8-mer E-score” value amounted to 0.245 ± 0.008.

In the case of CCTAAGCG, the “PBM 8-mer E-score” value was -0.0916 ± 0.0045.

Regarding CTTAAATA, the “PBM 8-mer E-score” value is 0.139 ± 0.023.

As for ATGTTATA, the “PBM 8-mer E-score” value was 0.235 ± 0.069.

As to ATGCCACG, the “PBM 8-mer E-score” value is 0.259 ± 0.059.

ACAAATGG: the “PBM 8-mer E-score” value was 0.196 ± 0.099.

For the sequence GATAAAGC, the “PBM 8-mer E-score” value came to 0.179 ± 0.094.

As to GCAGACCA, the “PBM 8-mer E-score” value is -0.213 ± 0.1.

For GTGAAACA, the “PBM 8-mer E-score” value turned out to be 0.0563 ± 0.012.

Turning to AATTAAGA, the “PBM 8-mer E-score” value stood at 0.241 ± 0.057.

For the sequence TAACGTGA, the “PBM 8-mer E-score” value amounted to 0.125 ± 0.039.

In the case of AAAGCATG, the “PBM 8-mer E-score” value was determined as 0.303 ± 0.017.

As for TGTGGTAA, the “PBM 8-mer E-score” value turned out to be 0.0282 ± 0.15.

On to ACCCAATG, for which the “PBM 8-mer E-score” value stood at -0.141 ± 0.067.

Take CCTTTTCA: the “PBM 8-mer E-score” value is 0.245 ± 0.15.

With CCGCCGCG, the “PBM 8-mer E-score” value stood at -0.0114 ± 0.016.

On to TATTAGAA, for which the “PBM 8-mer E-score” value is 0.235 ± 0.07.

In the case of CTATATCC, the “PBM 8-mer E-score” value was 0.135 ± 0.012.

On to CCCCCCGA, for which the “PBM 8-mer E-score” value was -0.154 ± 0.12.

For AATGAATC, the “PBM 8-mer E-score” value was -0.141 ± 0.014.

AATCGGAG: the “PBM 8-mer E-score” value is -0.0774 ± 0.087.

For the sequence AGTATAAA, the “PBM 8-mer E-score” value was 0.109 ± 0.12.

For ATCGTGTA, the “PBM 8-mer E-score” value is 0.0318 ± 0.041.

Take ATCATGAT: the “PBM 8-mer E-score” value stood at 0.312 ± 0.0072.

On to AACATGCG, for which the “PBM 8-mer E-score” value was 0.221 ± 0.0062.

In the case of ACATGTTC, the “PBM 8-mer E-score” value worked out at 0.246 ± 0.016.

Turning to AATGTGTC, the “PBM 8-mer E-score” value worked out at 0.0393 ± 0.0075.

TGTTTTAA: the “PBM 8-mer E-score” value came to 0.115 ± 0.0028.

For CTTGAAAA, the “PBM 8-mer E-score” value was 0.0938 ± 0.0069.

Take ATATTACC: the “PBM 8-mer E-score” value turned out to be 0.267 ± 0.029.

Regarding GACATTAC, the “PBM 8-mer E-score” value came out at 0.0651 ± 0.0097.

As to ACAGAACG, the “PBM 8-mer E-score” value is -0.0169 ± 0.0023.

As for ATACGTGA, the “PBM 8-mer E-score” value turned out to be -0.00216 ± 0.0077.

As for AAATCCAC, the “PBM 8-mer E-score” value came out at 0.116 ± 0.058.

Take AACCATGC: the “PBM 8-mer E-score” value worked out at 0.162 ± 0.018.

As for CAAACAAA, the “PBM 8-mer E-score” value worked out at 0.0821 ± 0.1.

As for ACGCATAG, the “PBM 8-mer E-score” value was 0.0507 ± 0.032.
